Results from PubChem BioAssay AID1159580 (chemical genetic matrix, 2015).
Hit rate of the full screen: of about 5,500 compounds, about 2,000 (36%) were called active. Another 18% or so got no clear call; they are omitted. Cut-off read from the data, not from the text of the source: active = normalized growth mostly below about 0.91 (no sharp cut-off); inconclusive = no clear call, values can overlap the other calls; inactive = mostly above about 0.92. Some of the results follow.

Assay: chemical genetic growth profiling, strain panel (AID 1159580);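 note: tested at 20 µM; growth read once vehicle control cultures reached saturation at 30 °C; 1 = growth at the plate median or of vehicle wells; lower values mean less growth of the strain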
Conditions: S. cerevisiae deletion strains, growth OD

Measured: normalized growth

NCCc1c[nH]c2ccc(O)cc12
inactive: locus YAL013W, strain DEP1, stronger effect = lower value 1.02 | locus YAL040C, strain CLN3, stronger effect = lower value 0.969 | locus YCL061C, strain MRC1 (second series), stronger effect = lower value 1.01 | locus YDR363W, strain ESC2, stronger effect = lower value 1.01 | locus YER002W, strain NOP16, stronger effect = lower value 1.01 | locus YHR030C, strain SLT2, stronger effect = lower value 1.02 | locus YHR079C, strain IRE1, stronger effect = lower value 1.02 | locus YJL095W, strain BCK1, stronger effect = lower value 1.01 | locus YJR066W, strain TOR1, stronger effect = lower value 0.942 | locus YLR113W, strain HOG1, stronger effect = lower value 0.991 | locus YMR307W, strain GAS1, stronger effect = lower value 1.03 | locus YNL175C, strain NOP13, stronger effect = lower value 1.01 | locus YNL183C, strain NPR1, stronger effect = lower value 0.949 | locus YNL197C, strain WHI3, stronger effect = lower value 1 | locus YNL224C, strain SQS1, stronger effect = lower value 1.01 | locus YOR083W, strain WHI5 (second series), stronger effect = lower value 1.04 | locus YOR231W, strain MKK1, stronger effect = lower value 1.02 | locus YPL256C, strain CLN2, stronger effect = lower value 1.01
